Among all 310,000 compounds or so, about 1,200 (0.39%) were called active. The list is a sample of the results. Potency and affinity values are given separately. A number with no mark means an inactive call. No rule for the calls is given here.

For this test, the target named is Large T antigen (Simian virus 40) (UniProt P03070). The test is described as follows: SV40 large T antigen inhibitors, biochemical (AID 1903). The note with it: SV40 large T antigen ATPase/helicase inhibition assay; at 20 µM; stronger effect = higher value.
Chain of Large T antigen (Simian virus 40) (P03070 whole entry, looked up): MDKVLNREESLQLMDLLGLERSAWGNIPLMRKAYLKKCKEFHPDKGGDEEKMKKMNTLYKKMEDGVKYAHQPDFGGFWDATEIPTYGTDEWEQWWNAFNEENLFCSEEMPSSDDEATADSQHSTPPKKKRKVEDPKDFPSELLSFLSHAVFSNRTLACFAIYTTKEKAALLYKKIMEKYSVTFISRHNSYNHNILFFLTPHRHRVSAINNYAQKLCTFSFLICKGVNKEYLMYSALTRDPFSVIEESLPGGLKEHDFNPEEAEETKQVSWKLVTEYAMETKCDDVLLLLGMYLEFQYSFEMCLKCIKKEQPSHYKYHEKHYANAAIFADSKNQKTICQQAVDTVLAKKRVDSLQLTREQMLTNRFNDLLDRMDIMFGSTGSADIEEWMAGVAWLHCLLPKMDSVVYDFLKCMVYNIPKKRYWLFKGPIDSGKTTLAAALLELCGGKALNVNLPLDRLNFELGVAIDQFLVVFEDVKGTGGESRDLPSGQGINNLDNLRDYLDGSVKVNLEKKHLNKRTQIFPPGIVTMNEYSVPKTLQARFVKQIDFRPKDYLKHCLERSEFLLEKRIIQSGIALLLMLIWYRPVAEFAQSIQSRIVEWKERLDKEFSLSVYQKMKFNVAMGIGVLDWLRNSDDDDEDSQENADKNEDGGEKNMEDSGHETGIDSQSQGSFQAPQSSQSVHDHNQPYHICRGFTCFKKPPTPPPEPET
On to `COc1ccc(-c2nc(-c3cccs3)c(-c3cccs3)[nH]2)cc1OC`, for which the inhibition was 8.77%. Then `Clc1nccnc1N/N=C/c1ccc(Br)cc1`, with 0.07%. As to `Oc1ccc(/C=N/Nc2cccc(Cl)n2)c(O)c1`, the inhibition was 21.8%. With `Oc1ccc(/C=N/Nc2ccnc3cc(Cl)ccc23)c(O)c1` the figure was 8.76%. On to `COc1ccc(/C=N/Nc2nccnc2Cl)c(OC)c1`, for which the inhibition is 5.32%.

Take `Fc1ccc(/C=N/Nc2nccnc2Cl)cc1`: the inhibition was 8.81%.

Consider `Oc1ccccc1/C=N/Nc1nccnc1Cl`, for which the inhibition is 0.02%. Then `Cc1cc(C)c(C)c(S(=O)(=O)N2CCSCC2)c1C`, with 8.62%.

Turning to `N#Cc1c(NC(=O)COC(=O)c2ccc(F)cc2)sc2c1CCC2`, the inhibition was 1.58%. Take `O=C(CSc1nc2c(cnn2-c2ccccc2)c(=O)[nH]1)N1CCCCC1`: the inhibition is 24.9%.

Regarding `COc1ccc(/C=C(\NC(=O)c2ccc(OC)cc2)C(=O)NC(CCSC)C(=O)O)cc1` (stereo unspecified), the inhibition was 9.06%. Consider `O=C(Nc1ccccc1)C1CCN(S(=O)(=O)c2ccc3c(c2)OCCO3)CC1`, for which the inhibition is 20.4%. `CCCCn1c(SCC(N)=O)nnc1-c1ccco1`: the inhibition is 8.33%. Turning to `NC(=O)CSc1nnc2ccc(-c3ccco3)nn12`, the inhibition is 16.6%. For `O=C(COc1cccnc1[N+](=O)[O-])c1c[nH]c2ccccc12`, the inhibition was 21.6%. `Cc1cc(C)c(C(=O)COc2cccnc2[N+](=O)[O-])cc1C`: the inhibition was -4.61%.

For `COc1ccc(C2OCC3(O)C(c4ccc(OC)c(OC)c4)OCC23)cc1OC` (stereo unspecified), the inhibition is 4.9%. Then `COc1ccc(/C=N/NS(=O)(=O)c2ccccc2)cc1OC`, with 13.2%. As to `C/C(=N\NS(=O)(=O)c1ccc([N+](=O)[O-])cc1)c1c[nH]c2ccccc12`, the inhibition is 34%. For the compound `O=[N+]([O-])c1cccc(/C=N/NS(=O)(=O)c2ccccc2)c1`, the inhibition is 9.33%. Regarding `CCN(CC)c1ccc(/C=N/NS(=O)(=O)c2cccc([N+](=O)[O-])c2)cc1`, the inhibition is 10.4%. On to `Cc1ccc(S(=O)(=O)N/N=C/c2ccccc2O)cc1[N+](=O)[O-]`, for which the inhibition is 12.5%.

`CN(C)c1ccc(/C=N/NS(=O)(=O)c2ccc(Br)cc2)cc1`: the inhibition was 24.5%. In the case of `C/C(=N/NS(=O)(=O)c1ccccc1)c1c[nH]c2ccccc12`, the inhibition is 31.3%. With `COc1cc(/C=N/NS(=O)(=O)c2ccc(C)c([N+](=O)[O-])c2)cc([N+](=O)[O-])c1O`, the inhibition is 24.7%. Regarding `Cc1ccc(C(c2c(C)[nH][nH]c2=O)c2c(C)[nH][nH]c2=O)cc1[N+](=O)[O-]`, the inhibition was 20.9%. Turning to `COC(=O)c1cccc(-n2c(C)cc(C=O)c2C)c1C`, the inhibition was 17.4%. Regarding `NC(=O)C1CCN(C(=O)c2ccc(Oc3ccccc3)cc2)CC1`, the inhibition is 13.6%. As to `COC(=O)c1c(S(N)(=O)=O)c2ccccc2n1C`, the inhibition was 21.9%. For the compound `Nc1nccnc1C(=O)OCC(=O)N1CCN(S(=O)(=O)c2ccc(Cl)cc2)CC1`, the inhibition is 15.7%. Then `CC1=NN(c2ccccc2)C(=O)C1N=Nc1ccc(C)cc1` (stereo unspecified), with -3.33%; and `CC1=NN(c2ccccc2)C(=O)C1c1ccccc1` (stereo unspecified), with 31.6%; and `CCOc1ccccc1NC(=O)COC(=O)CSc1ccc(Cl)cc1`, with -3.03%. For the compound `COc1cccc(-c2nn(C)c3sc(C(=O)NCc4ccco4)cc23)c1`, the inhibition was 16.5%.

With `CCn1c(-c2cc(OC)c(OC)c(OC)c2)n[nH]c1=S`, the inhibition was 8.67%. As to `COc1cc(-c2nc(N)n[nH]2)cc(OC)c1OC`, the inhibition was 3.91%. As to `O=C(CNC(=O)c1ccccc1)OCCCOC(=O)CNC(=O)c1ccccc1`, the inhibition is 8.32%. Turning to `Cc1cc(C)c(C)c(S(=O)(=O)N2CCN(C(=O)c3ccco3)CC2)c1C`, the inhibition is 30.6%.

For `Fc1ccc(-c2nc(-c3cccs3)[nH]c2-c2ccc(F)cc2)cc1`, the inhibition is 0.16%. `O=C(O)c1ccc(-c2nc(-c3ccccc3)c(-c3ccccc3)[nH]2)cc1`: the inhibition is 13.6%. Then `Cn1c(Cc2ccccc2)nnc1SCC(=O)NC1CC1`, with 5.03%; and `Cc1cc(C)nc(SCCN(C)C)n1`, with 21.5%; and `Cc1cc(C)nc(SCSc2nc(C)cc(C)n2)n1`, with 1.38%. Turning to `N#CC1=C(N)C2=CCCC[C@H]2[C@H](c2ccc(Br)cc2)C1(C#N)C#N`, the inhibition was 29.5%. Then `N#CC1=C(N)C2=CCCC[C@H]2[C@H](c2ccccc2)C1(C#N)C#N`, with 10.5%; and `COC(=O)C1=C(O)/C(=C\c2cc(C)n(-c3ccccc3C)c2C)N=C1C`, with 21.4%.

On to `COC(=O)C1=C(O)/C(=C\c2cc(C)n(-c3ccccc3F)c2C)N=C1C`, for which the inhibition was 8.75%. With `CCOC(=O)C1=C(O)/C(=C\c2cccc(OC)c2)N=C1C`, the inhibition was 4.85%.

For `CCOC(=O)C1=C(O)/C(=C\c2cccs2)N=C1C`, the inhibition is 10.2%. Consider `Cc1nc2ccccc2c(C)c1CC(=O)N(C)CC(=O)Nc1cccc(F)c1`, for which the inhibition is 6.37%. With `Cc1noc(C)c1C(=O)Nc1nc2ccc(Cl)cc2s1`, the inhibition was 13.7%. With `Cc1cc(C)nc(SCC(=O)N2CCCCC2)n1` the figure was 24.1%; with `O=C1c2ccc3c4c(ccc(c24)C(=O)N1c1ccc(O)cc1)C(=O)N(c1ccc(O)cc1)C3=O`, 2.8%; with `O=C1CCCC(=O)N1c1ccc(O)cc1`, 12.2%.

Consider `O=C(NC1CC1)C1=C[C@@H](c2ccccc2)C[C@@H](OCCCCO)O1`, for which the inhibition is 5.56%. Turning to `COc1cc(/C=C(\C#N)C(=O)Nc2cccc(C(=O)O)c2)ccc1OCc1ccc(F)cc1`, the inhibition was -17.7%. With `Cc1c(C(=O)NN)[nH]c2ccc([N+](=O)[O-])cc12`, the inhibition is 7.05%. On to `CCOC(=O)C1(CCc2ccccc2)CCN(C(=O)c2cccc(C)n2)CC1`, for which the inhibition was 4.43%. For the compound `CCc1nnc(NS(=O)(=O)c2ccc(NC(=O)c3cc4ccccc4oc3=O)cc2)s1`, the inhibition was -3.35%. As to `CCc1nnc(NS(=O)(=O)c2ccc(NC(=O)c3cccc4ccccc34)cc2)s1`, the inhibition was 11.1%. With `O=C(c1cc(-c2ccccc2Cl)nc2ccccc12)N1CCC1`, the inhibition is 8.29%.
